Screening results as filed in PubChem.
Hits are enriched below; roughly 7.2% of the tested compounds scored in any of these assays.
FMDV antiviral = High Throughput Screening for Foot and Mouth Disease Virus Antivirals. FMDV antiviral cell-based qHTS. Potency, µM (titrated, usually from 57.9 µM), actives largely listed as inhibitors. hit rate 1.2% among 410,000. AID 1159524, 2015; calls by dose curve; tested in HEK293T cells; further: read-out not given here; nearly all actives have a fitted effect of over 45% in size
MARV entry inh = qHTS for inhibitors of binding or entry into cells for Marburg Virus. hit rate 1.8% among 300,000. Marburg virus pseudotyped entry inhibition, cell reporter. Potency, µM (titrated, usually from 37.8 µM), most hits filed as inhibitors. AID 540276, 2011; calls by dose curve; tested in HEK293 cells
Sm TGR inh = qHTS Assay for the Inhibitors of Schistosoma Mansoni Peroxiredoxins; Schistosoma mansoni thioredoxin glutathione reductase (TGR), Q962Y6; purified TGR, DTNB reduction, TNB absorbance 405 nm; Potency, µM (top dose mostly 114 µM), most hits filed as inhibitors; hit rate 3% among 360,000; further: nearly all actives have a fitted effect of over 60% in size
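TGR 20 nM + NADPH 100 uM (dispensed conc.), cpd preinc 15 min RT; start with NADPH (500 uM addition) then DTNB (15 mM addition). Kinetic TNB absorbance, 405 nm filter. Four-parameter Hill fit across titration.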
RE007 growth inh = qHTS Assay for Inhibitors of the HIV-1 protein Vpr. S. pombe RE007 Vpr strain, BacTiter-Glo ATP luminescence, 24 h. Potency, µM (series often up to 92.2 µM), actives largely listed as inhibitors. hit rate 0.21% among 360,000. AID 651644, 2012; active means well fitted falling curve with a large enough effect; inconclusive means small, poorly fitted or top-dose-only effect; inactive means no such curve, though single readings can be large or run the other way; further: nearly all actives have a fitted effect of over 50% in size
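Fission yeast strain RE007, carrying one chromosomally integrated HIV-1 vpr copy, was seeded at OD 0.01 in PMG+AL medium with 23 nL pinned compound. After 24 h at 30 °C and 99% humidity, viability was read by BacTiter-Glo luminescence.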
HCV inh = qHTS Assay for Inhibitors of Hepatitis C Virus (HCV); Potency, µM (titrated, usually from 41.8 µM), hits mostly inhibitors; hit rate 3.4% among 340,000; Huh7.5.1 HCVcc-Cre infection, luciferase reporter, 44 h
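Antiviral activity was scored by luciferase reporter output from cells infected with HCVcc-Cre (~0.5 moi) in presence of compound, 44 h infection period, cells seeded 1,000/well 4 h prior.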
Lassa entry inh = qHTS for Inhibitors of binding or entry into cells for Lassa Virus. Lassa virus pseudotype entry inhibition, cell reporter. Potency, µM (titrated, usually from 37.9 µM), actives largely listed as inhibitors. hit rate 1.2% among 300,000; calls by dose curve; tested in HEK293 cells; further: nearly all actives have a fitted effect of over 50% in size
Numbers stand for hits; - = inactive; ? = inconclusive; . = not tested or not shown; [ ] = remark or other dose. Unless noted, the call rests on the fitted dose curve; in most records, active means well fitted curve in the direction sought with a large enough effect; inconclusive means small, poorly fitted or top-dose-only effect, or another doubt; inactive means no such curve, though single readings can be large; an effect the other way counts as inactive or inconclusive.

SMILES | FMDV antiviral | MARV entry inh | Sm TGR inh | RE007 growth inh | HCV inh | Lassa entry inh
COc1ccccc1NC(=O)N1CCN(C(=O)Nc2ccccc2OC)CC1 | - | . | - | - | - | .
CCC1CCc2sc(C(=O)NC3CCN(Cc4ccccc4)CC3)cc2C1 (centres undefined) | - | ? | - | - | 10µM | ?
O=C(NNC(=O)c1ccc([N+](=O)[O-])cc1)c1ccc(Br)cc1 | - | - | - | - | - | -
Oc1ccc(N=Nc2ccccc2)o1 | ? | . | 3.2µM | ? | - | .
COc1ccc2cc(-c3ccsc3)ncc2c1 | - | . | 39.8µM | - | ? | .
O=C1CC(=O)CC(c2ccccc2)C1 | - | . | - | - | - | .
COc1ccc(CNC(=O)C2CCCN(S(=O)(=O)c3ccc4c(ccn4C)c3)C2)c(OC)c1 (centres undefined) | - | . | - | . | . | -
CCN1CCN(c2ncc(C(=O)Nc3ccccc3C(=O)OC)c3ccccc23)CC1 | - | 12.6µM | - | - | 7.94µM | ?
O=C(Nc1nc(-c2ccco2)c(-c2ccco2)s1)c1cnccn1 | - | ? | 14µM | - | ? | -
Cc1nn(-c2ccccc2)c2c1N(CC(=O)N1CCN(c3cccc(Cl)c3)CC1)C(=O)CS2 | - | . | - | . | . | -
N#Cc1ccccc1NC(=O)C(=O)NCCc1csc2nc(-c3cccc(F)c3)nn12 | - | . | - | . | . | -
Cc1cnc(C)c(-c2ccc(F)c3c2OC(CNC(=O)Cc2c(C)[nH]c4ccccc24)C3)n1 (centres undefined) | - | . | . | . | . | .
COc1ccccc1CN=c1c([N+](=O)[O-])nn(-c2ccc3c(c2)OCCO3)n1O | - | ? | 40µM | - | - | -
Cc1c(C(=O)N(C)CC2CCCN(C)C2)cnn1-c1nccc(-c2ccco2)n1 (centres undefined) | - | . | . | . | . | .
COc1cccc(C(=O)Nc2ccc(C(=O)OCc3cc(=O)n4cc(C)sc4n3)cc2)c1 | - | . | - | . | . | -
COCCCNc1oc(/C=C/c2cc(OC)c(OC)c(OC)c2)nc1C#N | - | - | - | . | . | -
O=C(CCCCCn1c(=O)[nH]c2ccccc2c1=O)N1CCN(c2cccc(C(F)(F)F)c2)CC1 | - | . | - | . | . | ?
CCOC(=O)c1c(NC(=O)/C=C/C(=O)O)sc(C)c1-c1ccc(F)cc1 | 32µM | - | - | - | - | -
Cc1ccc(NC(=O)c2cc(C)n(-c3ccccc3)c2C)cc1 | ? | 2.2µM | - | - | ? | 2.8µM
O=C(Nc1nc2c(F)cccc2s1)c1ccco1 | - | . | - | - | - | .
Cc1ccc(-c2csc(=Nc3ccccc3)n2CCCO)cc1 | 32µM | - | - | . | . | -
CCN1CCN(C(=O)c2cc(COc3ccc(F)cc3F)on2)[C@@H](C)C1=O | - | ? | - | - | 11µM | ?
Cc1ccc(C)c(Nc2nnc(-c3ccc(C)c(S(=O)(=O)N4CCN(C)CC4)c3)c3ccccc23)c1 | - | - | - | . | . | ?
COc1ccc(-c2cc(=O)oc3c4c(ccc23)OCN(Cc2cccc(OC)c2)C4)cc1 | - | - | - | . | . | -
O=C(Nc1ccc(C(=O)OCc2cc(=O)n3c4c(sc3n2)CCCC4)cc1)c1ccccc1 | - | . | - | . | . | -
SMILES | FMDV antiviral | MARV entry inh | Sm TGR inh | RE007 growth inh | HCV inh | Lassa entry inh
O=C(COc1ccc(Cl)cc1)OCc1cc(=O)n2nc(C3CC3)sc2n1 | - | . | - | . | . | -
O=C(Nc1cccc(C(=O)N2CCCC2)c1)C1CCC1 | - | . | . | - | 0.56µM | .
COc1ccc(/C=N\NC(=O)COc2ccc(C(C)(C)C)cc2)cc1Cn1nc(C)cc1C | ? | ? | - | - | - | 2.2µM
O=C1CSC(=S)N1/N=C/C=C/c1ccccc1 | - | - | 15.8µM | - | - | -
CC(C)n1nnnc1C1c2ccccc2C(=O)N1Cc1cccc(F)c1 (centres undefined) | - | . | . | - | . | .
CN1CCN(NC(=O)c2cn(-c3ccccc3)nc2-c2ccc(OC(F)F)cc2)CC1 | - | 7.1µM | - | - | - | -
CCOC(=O)C1=CCN(S(=O)(=O)c2ccccc2F)C1c1cccc(C)c1 (centres undefined) | - | . | . | - | . | .
O=C1OC(/C(=C\Nc2ccc(F)cc2F)[N+](=O)[O-])c2ccccc21 (centres undefined) | - | - | 11.2µM | - | - | -
CC(C)Sc1nc(SCC(=O)NCc2ccco2)c2c3c(sc2n1)COC(C)(C)C3 | ? | - | 28µM | - | ? | -
O=C(CN1C(=O)NC2(CCCC2)C1=O)Nc1nc(-c2ccc(F)cc2)cs1 | ? | ? | -[11.4 µM] | - | 12.6µM | ?
O=S(=O)(c1ccccc1)N1CCC2(CC1)CN(C(c1ccccc1)c1ccccc1)C2 | - | . | . | . | . | .
O=C(O)c1ccc2c(c1)C(=O)N([C@]1(C(=O)O)CC1c1ccccc1)C2=O (some centres undefined) | . | . | - | . | . | .
CC[n+]1ccc(/C=C/c2c[nH]c3ccccc23)cc1 | ? | . | - | - | 2.82µM | .
O=C(c1cc(COc2ccc(F)cc2Cl)on1)N1CCCC(c2ccccc2)C1 (centres undefined) | - | ? | - | - | ? | ?
Cc1oc(-c2ccc(Cl)cc2)nc1CS(=O)CC(=O)NCCCN1CCCC(C)C1 (centres undefined) | - | ? | - | - | ? | -
COc1ccccc1C(CC(=O)Nc1ccc(C)c(C)c1)c1ccc(OC(C)C)cc1 (centres undefined) | - | ? | - | - | ? | -
Cc1ccc(C)c(NC(=O)Cn2c(=O)n(Cc3cccs3)c(=O)c3cccnc32)c1 | - | - | - | . | . | .
Cc1ccc(NC(=O)c2cc(S(=O)(=O)N3CCOCC3)c(Br)s2)cc1 | ? | - | - | - | - | 10µM
COc1ccc(OC)c(-c2cc(C(=O)NC(C)c3ccccc3)no2)c1 (centres undefined) | - | - | - | . | . | ?
Cc1ccccc1Cn1cc(NC(=O)CSc2nc3c(c(C(F)(F)F)n2)CCc2ccccc2-3)cn1 | - | ? | - | - | 13µM | -
Cc1ccc(O)c(NC(=O)CSc2n[nH]c(-c3ccccc3)n2)c1 | ? | . | - | - | 11.2µM | .
CCOC(=O)c1sc2nc(-c3ccco3)c3c(c2c1N)CC(C)(C)OC3 | ? | - | 0.89µM | - | ? | -
COC(=O)c1c(NC(=O)CS(=O)(=O)c2ccc(C)cc2)sc2c1CCCC2 | - | . | - | . | . | -
Cc1cccc(C(=O)NC(=S)Nc2ccc(N3CCOCC3)cc2)c1 | - | - | 14µM | - | - | -
O=C1c2c(O)cccc2C(C2OC(CO)[C@@H](O)[C@H](O)[C@H]2O)c2cc(CO)cc(O)c21 (some centres undefined) | - | . | 40µM | - | - | .
CC(=O)OC[C@H]1O[C@H](C#CC(C)(C)C)C=C[C@@H]1OC(C)=O | . | - | . | . | . | .
O=C1c2cc(CO)cc(O)c2C(=O)c2c(O[C@@H]3OC(CO)[C@@H](O)[C@@H](O)[C@@H]3O)cccc21 (some centres undefined) | - | . | . | - | - | .
CCOc1ccc(Nc2nc(C)c(NC(=O)c3cccc(F)c3)c(Nc3ccc(OCC)cc3)n2)cc1 | ? | ? | - | . | . | -
O=C1Nc2ccccc2/C1=C/c1cccnc1 | - | ? | - | - | ? | ?
Cc1ccc(S(=O)(=O)NNC(=S)NCC2CCCO2)cc1 (centres undefined) | - | ? | 12.6µM | - | - | -
